# Test results: article PMC7862700, “An all-to-all approach to the identification of sequence-specific readers for epigenetic DNA modifications on cytosine”
# Experiments:
# Assay in all cases: DAPPL (digital affinity profiling via proximity ligation, sequencing); 10 mM Tris-HCl pH 7.5, 50 mM NaCl, 1 mM DTT, 4% glycerol, room temperature, 30 min; GST-TFs on glutathione beads, 16-mer random dsDNA library, 0.1% formaldehyde crosslink after washing; high values mean tight binding
# FLI1 = target: T1, FLI1 (Homo sapiens, UniProt Q01543 1-452); conditions: protein: recombinant; tags: N-terminal GST; dsDNA, one strand shown
# T1 sequence: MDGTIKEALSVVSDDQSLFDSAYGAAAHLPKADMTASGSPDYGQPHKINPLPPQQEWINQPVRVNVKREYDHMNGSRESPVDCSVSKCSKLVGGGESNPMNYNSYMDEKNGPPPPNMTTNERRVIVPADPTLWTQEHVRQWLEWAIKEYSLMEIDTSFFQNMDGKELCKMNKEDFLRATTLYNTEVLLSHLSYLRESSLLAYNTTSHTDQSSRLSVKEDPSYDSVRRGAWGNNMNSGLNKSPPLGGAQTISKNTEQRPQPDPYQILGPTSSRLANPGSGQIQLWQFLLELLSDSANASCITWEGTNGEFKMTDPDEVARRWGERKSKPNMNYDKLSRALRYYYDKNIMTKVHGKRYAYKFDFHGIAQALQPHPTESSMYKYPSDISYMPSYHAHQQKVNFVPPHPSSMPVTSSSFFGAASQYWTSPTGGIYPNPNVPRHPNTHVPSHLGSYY
# Outline: (§1)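 In yeast, human transcription factors were expressed with a GST fusion, then pulled down on glutathione beads and given DNA barcodes. Pooled with a tag-only sample, they were exposed to 200 nmole of a 16-mer random double-stranded DNA library (Tris/NaCl/DTT/glycerol buffer, room temperature, 30 min), washed, crosslinked with 0.1% formaldehyde, proximity-ligated using BsaI/T4 ligase for 1 h at 37 °C, PCR-amplified and read on an Illumina NextSeq500. Each hexamer's frequency of reads for a factor, divided by the matching frequency for the tag-only sample, gives the binding signal.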
# ELK1 = target: T2, ELK1 (Homo sapiens, UniProt P19419 1-428); conditions: protein: recombinant; tags: N-terminal GST; dsDNA, one strand shown
# T2 sequence: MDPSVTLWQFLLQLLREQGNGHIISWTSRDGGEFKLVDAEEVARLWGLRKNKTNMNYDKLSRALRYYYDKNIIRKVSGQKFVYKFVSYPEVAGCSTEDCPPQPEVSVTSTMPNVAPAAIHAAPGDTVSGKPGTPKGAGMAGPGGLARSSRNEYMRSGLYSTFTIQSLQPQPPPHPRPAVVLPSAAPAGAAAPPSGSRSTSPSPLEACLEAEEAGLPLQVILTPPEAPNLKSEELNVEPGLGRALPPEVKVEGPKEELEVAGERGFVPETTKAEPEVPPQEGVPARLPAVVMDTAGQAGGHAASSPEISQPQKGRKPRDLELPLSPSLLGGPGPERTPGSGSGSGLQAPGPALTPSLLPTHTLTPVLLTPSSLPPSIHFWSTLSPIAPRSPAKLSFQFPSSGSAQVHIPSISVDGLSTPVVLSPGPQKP
# Outline: as §1
# GABPA = target: T3, GABPA (Homo sapiens, UniProt Q06546 1-454); conditions: protein: recombinant; tags: N-terminal GST; dsDNA, one strand shown
# T3 sequence: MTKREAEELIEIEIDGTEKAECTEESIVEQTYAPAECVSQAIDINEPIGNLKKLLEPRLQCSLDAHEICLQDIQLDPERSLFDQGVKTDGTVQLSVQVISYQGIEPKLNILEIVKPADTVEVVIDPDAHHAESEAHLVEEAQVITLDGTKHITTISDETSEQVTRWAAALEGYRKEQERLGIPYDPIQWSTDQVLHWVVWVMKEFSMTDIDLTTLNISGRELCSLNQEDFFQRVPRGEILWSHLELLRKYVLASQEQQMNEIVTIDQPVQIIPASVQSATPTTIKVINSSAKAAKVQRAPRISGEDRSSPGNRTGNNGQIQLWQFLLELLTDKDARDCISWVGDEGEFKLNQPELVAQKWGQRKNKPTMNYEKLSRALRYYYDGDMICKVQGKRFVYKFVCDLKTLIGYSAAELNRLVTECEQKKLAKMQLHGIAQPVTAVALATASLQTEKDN
# Outline: as §1
# ERG = target: T4, ERG (Homo sapiens, UniProt P11308 1-479); conditions: protein: recombinant; tags: N-terminal GST; dsDNA, one strand shown
# T4 sequence: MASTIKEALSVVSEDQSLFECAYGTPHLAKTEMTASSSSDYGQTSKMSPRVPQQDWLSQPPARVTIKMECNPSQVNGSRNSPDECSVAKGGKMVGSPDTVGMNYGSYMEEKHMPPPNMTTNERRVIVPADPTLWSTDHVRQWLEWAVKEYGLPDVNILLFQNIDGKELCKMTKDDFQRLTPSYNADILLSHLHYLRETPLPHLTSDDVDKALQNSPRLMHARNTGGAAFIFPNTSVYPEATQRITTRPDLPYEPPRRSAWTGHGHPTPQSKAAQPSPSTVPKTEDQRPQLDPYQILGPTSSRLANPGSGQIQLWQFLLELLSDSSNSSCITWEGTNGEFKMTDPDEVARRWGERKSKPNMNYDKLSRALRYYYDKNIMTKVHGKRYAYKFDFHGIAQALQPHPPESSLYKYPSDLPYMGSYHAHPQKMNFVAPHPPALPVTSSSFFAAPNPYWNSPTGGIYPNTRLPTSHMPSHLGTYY
# Outline: as §1
# ELF1 = ELF1 (Homo sapiens, UniProt P32519 1-619); conditions: protein: recombinant; tags: N-terminal GST; dsDNA, one strand shown
# Outline: as §1
# EHF = target: T5, EHF (Homo sapiens, UniProt Q9NZC4 1-300); conditions: protein: recombinant; tags: N-terminal GST; dsDNA, one strand shown
# T5 sequence: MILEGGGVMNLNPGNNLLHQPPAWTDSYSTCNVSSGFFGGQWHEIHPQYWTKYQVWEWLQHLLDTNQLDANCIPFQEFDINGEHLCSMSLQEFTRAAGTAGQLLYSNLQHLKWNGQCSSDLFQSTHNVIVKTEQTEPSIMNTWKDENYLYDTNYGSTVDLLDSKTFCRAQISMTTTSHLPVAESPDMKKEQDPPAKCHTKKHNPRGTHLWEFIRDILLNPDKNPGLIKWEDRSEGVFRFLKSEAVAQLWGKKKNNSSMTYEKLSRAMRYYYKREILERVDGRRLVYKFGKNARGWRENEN
# Outline: as §1
# SPI1 = SPI1 (Homo sapiens, UniProt P17947 1-270); conditions: protein: recombinant; tags: N-terminal GST; dsDNA, one strand shown
# Outline: as §1
# SPIB = SPIB (Homo sapiens, UniProt Q01892 1-262); conditions: protein: recombinant; tags: N-terminal GST; dsDNA, one strand shown
# Outline: as §1
# ELK3 = target: T6, ELK3 (Homo sapiens, UniProt P41970 1-407); conditions: protein: recombinant; tags: N-terminal GST; dsDNA, one strand shown
# T6 sequence: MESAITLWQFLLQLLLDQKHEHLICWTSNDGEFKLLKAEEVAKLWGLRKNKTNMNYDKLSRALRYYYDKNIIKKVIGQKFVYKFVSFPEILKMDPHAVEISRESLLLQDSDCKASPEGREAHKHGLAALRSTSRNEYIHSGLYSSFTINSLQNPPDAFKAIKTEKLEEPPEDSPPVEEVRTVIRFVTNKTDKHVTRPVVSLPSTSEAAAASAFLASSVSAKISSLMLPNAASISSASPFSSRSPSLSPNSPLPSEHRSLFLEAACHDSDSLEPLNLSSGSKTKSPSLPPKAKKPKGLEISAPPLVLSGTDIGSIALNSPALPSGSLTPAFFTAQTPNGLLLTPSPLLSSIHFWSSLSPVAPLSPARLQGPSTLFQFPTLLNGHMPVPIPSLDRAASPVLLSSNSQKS
# Outline: as §1
# FEV = target: T7, FEV (Homo sapiens, UniProt Q99581 1-238); conditions: protein: recombinant; tags: N-terminal GST; dsDNA, one strand shown
# T7 sequence: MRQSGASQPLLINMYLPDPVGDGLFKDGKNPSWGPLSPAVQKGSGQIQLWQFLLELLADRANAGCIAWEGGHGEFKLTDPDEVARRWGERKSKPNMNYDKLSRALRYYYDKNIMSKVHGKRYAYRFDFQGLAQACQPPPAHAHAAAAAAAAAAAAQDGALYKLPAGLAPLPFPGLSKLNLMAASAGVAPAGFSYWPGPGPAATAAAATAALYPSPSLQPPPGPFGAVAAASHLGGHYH
# Outline: as §1
# ETV5 = ETV5 (Homo sapiens, UniProt P41161 1-510); conditions: protein: recombinant; tags: N-terminal GST; dsDNA, one strand shown
# Outline: as §1
# HSF1 = HSF1 (Homo sapiens, UniProt Q00613 1-529); conditions: protein: recombinant; tags: N-terminal GST; chain copies: 3; dsDNA, one strand shown
# Outline: as §1
# SPIC = target: T8, SPIC (Homo sapiens, UniProt Q8N5J4 1-248); conditions: protein: recombinant; tags: N-terminal GST; dsDNA, one strand shown
# T8 sequence: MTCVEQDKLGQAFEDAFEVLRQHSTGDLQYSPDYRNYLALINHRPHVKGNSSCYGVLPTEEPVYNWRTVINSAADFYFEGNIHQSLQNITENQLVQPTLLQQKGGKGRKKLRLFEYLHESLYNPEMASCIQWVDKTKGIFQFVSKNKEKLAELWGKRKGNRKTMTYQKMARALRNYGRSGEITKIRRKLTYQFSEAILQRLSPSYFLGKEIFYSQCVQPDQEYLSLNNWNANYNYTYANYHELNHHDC
# Outline: as §1
# ELF4 = ELF4 (Homo sapiens, UniProt Q99607 1-663); conditions: protein: recombinant; tags: N-terminal GST; dsDNA, one strand shown
# Outline: as §1
# ELK4 = target: T9, ELK4 (Homo sapiens, UniProt P28324-2 1-405); conditions: protein: recombinant; tags: N-terminal GST; dsDNA, one strand shown
# T9 sequence: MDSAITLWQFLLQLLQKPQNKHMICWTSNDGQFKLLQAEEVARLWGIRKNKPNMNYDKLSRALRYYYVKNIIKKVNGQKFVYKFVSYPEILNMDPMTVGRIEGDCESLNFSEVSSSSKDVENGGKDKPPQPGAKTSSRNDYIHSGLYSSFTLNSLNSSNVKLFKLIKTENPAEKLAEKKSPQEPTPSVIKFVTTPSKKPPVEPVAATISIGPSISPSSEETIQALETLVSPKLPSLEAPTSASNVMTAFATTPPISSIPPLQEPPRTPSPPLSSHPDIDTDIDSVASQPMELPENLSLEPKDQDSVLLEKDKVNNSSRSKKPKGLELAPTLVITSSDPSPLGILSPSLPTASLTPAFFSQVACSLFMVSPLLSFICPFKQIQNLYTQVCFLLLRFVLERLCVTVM
# Outline: as §1
# ETV2 = target: T10, ETV2 (Homo sapiens, UniProt O00321 1-342); conditions: protein: recombinant; tags: N-terminal GST; dsDNA, one strand shown
# T10 sequence: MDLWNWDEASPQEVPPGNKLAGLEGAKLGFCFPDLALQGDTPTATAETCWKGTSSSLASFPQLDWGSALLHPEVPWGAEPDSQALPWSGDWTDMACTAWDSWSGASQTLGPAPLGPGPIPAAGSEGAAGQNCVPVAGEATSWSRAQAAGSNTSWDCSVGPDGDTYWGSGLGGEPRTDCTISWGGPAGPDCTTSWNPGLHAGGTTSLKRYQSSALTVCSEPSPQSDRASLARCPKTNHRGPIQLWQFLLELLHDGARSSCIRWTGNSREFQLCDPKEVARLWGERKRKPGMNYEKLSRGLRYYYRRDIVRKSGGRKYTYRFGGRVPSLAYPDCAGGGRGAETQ
# Outline: as §1
# ELF3 = target: T11, ELF3 (Homo sapiens, UniProt P78545 1-371); conditions: protein: recombinant; tags: N-terminal GST; dsDNA, one strand shown
# T11 sequence: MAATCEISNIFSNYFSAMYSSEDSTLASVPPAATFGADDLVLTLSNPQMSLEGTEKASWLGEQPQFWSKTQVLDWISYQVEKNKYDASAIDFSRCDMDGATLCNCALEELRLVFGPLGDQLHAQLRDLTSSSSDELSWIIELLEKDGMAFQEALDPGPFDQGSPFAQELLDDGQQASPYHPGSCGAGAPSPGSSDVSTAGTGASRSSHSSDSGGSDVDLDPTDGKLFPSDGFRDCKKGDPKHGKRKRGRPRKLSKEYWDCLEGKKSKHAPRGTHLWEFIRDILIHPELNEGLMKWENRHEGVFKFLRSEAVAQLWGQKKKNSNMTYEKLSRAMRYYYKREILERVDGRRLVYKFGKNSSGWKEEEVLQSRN
# Outline: as §1
# ETV1 = ETV1 (Homo sapiens, UniProt P50549 1-477); conditions: protein: recombinant; tags: N-terminal GST; dsDNA, one strand shown
# Outline: as §1
# Chain of ELF1 (P32519 whole entry): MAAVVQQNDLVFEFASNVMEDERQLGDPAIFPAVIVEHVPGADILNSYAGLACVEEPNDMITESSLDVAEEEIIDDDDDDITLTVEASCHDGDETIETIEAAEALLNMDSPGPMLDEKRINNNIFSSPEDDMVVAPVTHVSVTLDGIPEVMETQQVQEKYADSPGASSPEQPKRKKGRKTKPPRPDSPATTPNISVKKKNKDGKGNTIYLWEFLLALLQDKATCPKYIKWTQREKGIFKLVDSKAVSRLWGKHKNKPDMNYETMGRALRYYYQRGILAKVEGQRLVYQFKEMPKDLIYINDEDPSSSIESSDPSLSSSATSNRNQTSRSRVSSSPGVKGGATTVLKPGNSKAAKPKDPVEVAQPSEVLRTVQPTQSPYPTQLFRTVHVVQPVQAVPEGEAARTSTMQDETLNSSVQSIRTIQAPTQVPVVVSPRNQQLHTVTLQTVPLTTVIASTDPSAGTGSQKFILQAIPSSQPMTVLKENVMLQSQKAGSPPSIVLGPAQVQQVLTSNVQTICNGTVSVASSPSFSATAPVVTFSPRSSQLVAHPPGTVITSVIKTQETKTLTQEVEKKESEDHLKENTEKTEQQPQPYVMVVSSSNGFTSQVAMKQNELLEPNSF
# Chain of HSF1 (Q00613 whole entry): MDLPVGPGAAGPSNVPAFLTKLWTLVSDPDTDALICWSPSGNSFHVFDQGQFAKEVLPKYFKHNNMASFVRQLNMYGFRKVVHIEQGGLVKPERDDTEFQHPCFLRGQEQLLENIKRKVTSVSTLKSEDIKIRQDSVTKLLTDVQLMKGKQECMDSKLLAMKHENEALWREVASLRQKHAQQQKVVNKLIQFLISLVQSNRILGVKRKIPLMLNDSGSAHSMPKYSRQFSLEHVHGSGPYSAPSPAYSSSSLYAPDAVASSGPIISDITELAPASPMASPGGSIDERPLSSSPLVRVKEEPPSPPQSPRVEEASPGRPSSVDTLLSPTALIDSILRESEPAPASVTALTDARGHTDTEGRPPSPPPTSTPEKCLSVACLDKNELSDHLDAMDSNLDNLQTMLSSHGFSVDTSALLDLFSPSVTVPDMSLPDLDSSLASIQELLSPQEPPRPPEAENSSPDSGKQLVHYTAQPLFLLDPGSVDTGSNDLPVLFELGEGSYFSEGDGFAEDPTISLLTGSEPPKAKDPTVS
# Chain of SPIB (Q01892 whole entry): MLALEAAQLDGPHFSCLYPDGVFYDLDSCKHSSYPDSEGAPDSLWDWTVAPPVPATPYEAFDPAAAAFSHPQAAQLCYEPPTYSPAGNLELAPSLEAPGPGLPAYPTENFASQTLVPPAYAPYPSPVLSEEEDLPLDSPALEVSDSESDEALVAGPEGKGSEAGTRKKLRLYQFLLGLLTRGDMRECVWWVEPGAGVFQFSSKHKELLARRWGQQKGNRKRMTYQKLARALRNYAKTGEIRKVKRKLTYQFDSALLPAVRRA
# Chain of ELF4 (Q99607 whole entry): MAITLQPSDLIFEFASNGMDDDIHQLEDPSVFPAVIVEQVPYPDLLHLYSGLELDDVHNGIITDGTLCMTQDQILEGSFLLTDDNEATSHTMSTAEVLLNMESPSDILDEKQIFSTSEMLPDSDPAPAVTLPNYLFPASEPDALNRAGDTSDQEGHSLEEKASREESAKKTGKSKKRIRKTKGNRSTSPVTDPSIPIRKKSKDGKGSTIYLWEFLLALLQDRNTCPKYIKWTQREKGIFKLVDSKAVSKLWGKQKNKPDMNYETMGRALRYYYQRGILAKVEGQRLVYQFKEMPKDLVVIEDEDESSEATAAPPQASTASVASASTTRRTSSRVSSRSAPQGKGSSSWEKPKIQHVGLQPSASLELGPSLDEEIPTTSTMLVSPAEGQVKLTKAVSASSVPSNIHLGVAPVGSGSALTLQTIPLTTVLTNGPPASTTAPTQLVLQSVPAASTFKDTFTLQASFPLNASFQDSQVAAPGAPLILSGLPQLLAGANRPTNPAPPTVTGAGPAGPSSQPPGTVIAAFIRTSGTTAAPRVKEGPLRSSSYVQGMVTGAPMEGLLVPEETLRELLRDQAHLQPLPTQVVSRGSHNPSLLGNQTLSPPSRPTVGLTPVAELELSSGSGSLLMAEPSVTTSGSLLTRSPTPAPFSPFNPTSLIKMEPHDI
# Chain of ETV1 (P50549 whole entry): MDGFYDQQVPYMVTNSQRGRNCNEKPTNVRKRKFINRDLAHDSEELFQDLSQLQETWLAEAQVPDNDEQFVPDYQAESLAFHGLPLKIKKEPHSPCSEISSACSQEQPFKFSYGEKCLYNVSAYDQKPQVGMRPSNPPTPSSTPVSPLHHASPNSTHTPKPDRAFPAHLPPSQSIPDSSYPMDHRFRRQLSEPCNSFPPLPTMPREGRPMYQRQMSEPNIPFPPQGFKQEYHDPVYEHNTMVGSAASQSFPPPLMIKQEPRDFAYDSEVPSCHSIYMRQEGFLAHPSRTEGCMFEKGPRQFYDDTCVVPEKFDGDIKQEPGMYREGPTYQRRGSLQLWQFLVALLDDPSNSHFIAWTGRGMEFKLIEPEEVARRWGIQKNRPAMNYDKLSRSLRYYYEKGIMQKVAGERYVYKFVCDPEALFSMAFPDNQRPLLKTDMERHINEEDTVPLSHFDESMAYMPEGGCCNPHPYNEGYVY
# Chain of ETV5 (P41161 whole entry): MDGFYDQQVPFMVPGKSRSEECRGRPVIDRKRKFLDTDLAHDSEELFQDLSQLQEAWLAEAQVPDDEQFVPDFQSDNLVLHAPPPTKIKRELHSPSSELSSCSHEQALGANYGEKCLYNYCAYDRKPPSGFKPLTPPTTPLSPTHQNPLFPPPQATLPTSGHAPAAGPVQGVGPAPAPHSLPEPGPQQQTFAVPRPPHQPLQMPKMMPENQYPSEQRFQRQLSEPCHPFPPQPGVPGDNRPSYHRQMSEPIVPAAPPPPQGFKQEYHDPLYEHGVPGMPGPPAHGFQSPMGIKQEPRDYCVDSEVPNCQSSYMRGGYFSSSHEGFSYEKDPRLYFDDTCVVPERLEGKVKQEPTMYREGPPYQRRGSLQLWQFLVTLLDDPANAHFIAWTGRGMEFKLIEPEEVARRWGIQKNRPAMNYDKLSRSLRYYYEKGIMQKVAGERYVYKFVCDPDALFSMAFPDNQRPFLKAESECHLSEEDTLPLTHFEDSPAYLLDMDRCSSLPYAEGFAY
sequence,measurement,setting,value
GCGTTC,binding signal,FLI1,"1.07 fold enrichment (6-mer frequency, TF over GST control)"
same,binding signal,ELK1,"1.06 fold enrichment (6-mer frequency, TF over GST control)"
same,binding signal,GABPA,"1.08 fold enrichment (6-mer frequency, TF over GST control)"
same,binding signal,ERG,"1.03 fold enrichment (6-mer frequency, TF over GST control)"
same,binding signal,ELF1,"1.12 fold enrichment (6-mer frequency, TF over GST control)"
same,binding signal,EHF,"1.06 fold enrichment (6-mer frequency, TF over GST control)"
same,binding signal,SPI1,"1.08 fold enrichment (6-mer frequency, TF over GST control)"
same,binding signal,SPIB,"1.12 fold enrichment (6-mer frequency, TF over GST control)"
same,binding signal,ELK3,"1.13 fold enrichment (6-mer frequency, TF over GST control)"
same,binding signal,FEV,"1.07 fold enrichment (6-mer frequency, TF over GST control)"
same,binding signal,ETV5,"1.17 fold enrichment (6-mer frequency, TF over GST control)"
same,binding signal,HSF1,"1.1 fold enrichment (6-mer frequency, TF over GST control)"
same,binding signal,SPIC,"1.11 fold enrichment (6-mer frequency, TF over GST control)"
same,binding signal,ELF4,"1.1 fold enrichment (6-mer frequency, TF over GST control)"
same,binding signal,ELK4,"1.02 fold enrichment (6-mer frequency, TF over GST control)"
same,binding signal,ETV2,"1.23 fold enrichment (6-mer frequency, TF over GST control)"
same,binding signal,ELF3,"1.15 fold enrichment (6-mer frequency, TF over GST control)"
same,binding signal,ETV1,"1.28 fold enrichment (6-mer frequency, TF over GST control)"
